In all, about 69,000 compounds went through this assay and about 420 (0.61%) showed an effect of 50% or more. The entries come from a sample that favours strong results as a whole.

In this experiment the target is T1, Histidine--tRNA ligase (Leishmania infantum) (UniProt A4I591).
T1 sequence (whole entry): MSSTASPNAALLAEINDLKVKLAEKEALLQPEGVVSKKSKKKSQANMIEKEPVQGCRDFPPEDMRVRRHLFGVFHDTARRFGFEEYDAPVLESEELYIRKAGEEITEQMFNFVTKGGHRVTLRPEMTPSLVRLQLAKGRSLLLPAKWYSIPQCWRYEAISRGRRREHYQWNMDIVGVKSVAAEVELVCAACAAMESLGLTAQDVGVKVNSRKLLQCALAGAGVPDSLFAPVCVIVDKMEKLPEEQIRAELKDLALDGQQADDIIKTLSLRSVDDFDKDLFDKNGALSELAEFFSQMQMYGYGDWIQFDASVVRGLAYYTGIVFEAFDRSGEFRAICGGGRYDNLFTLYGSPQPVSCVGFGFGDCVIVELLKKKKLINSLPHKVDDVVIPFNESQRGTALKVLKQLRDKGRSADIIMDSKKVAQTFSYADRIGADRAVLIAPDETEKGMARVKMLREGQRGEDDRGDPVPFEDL
Nature of the experiment: Leishmania infantum Histidine tRNA synthetase (LdHisRS). The class given is functional. Also on record: scale not given: in the data most compounds retested in dose-response had high values. To be noted: 30 µM.
Regarding `COc1cccc(CN2C[C@@H]3CC[C@@](O)(c4ccccn4)[C@@H]3C2)c1OC`, the Percent Effect is 0%.

On to `C[C@H]1C(=O)NC[C@H]2CN(Cc3cccc(F)c3)C[C@H]21`, for which the Percent Effect amounted to 15.6%.

Regarding `CN(C)CCCN(C)c1nccc(N2CCN[C@H]3CS(=O)(=O)C[C@H]32)n1`, the Percent Effect is 12.9%.

In the case of `COc1cc(C(=O)N2CCO[C@H]3[C@H](OCC4CC4)CC[C@@H]32)ccc1F`, the Percent Effect is 12.1%.

`Cc1nn(C)c(C)c1-c1c(-c2ccccc2)ncn1[C@H](CO)C(=O)O`: the Percent Effect worked out at 1.57%.

As to `Cc1c(CN2CCCCC2)c(O)n(CCO)c(=O)c1C#N`, the Percent Effect worked out at 55.9%.

As to `CCCOCC1CCN(C(=O)Cn2cccc(C(F)(F)F)c2=O)C1` (configuration not stated), the Percent Effect amounted to 12%.

For `COc1ccc(CN2C[C@@H]3CN(Cc4ccncc4)C[C@@H]3C2=O)cc1`, the Percent Effect was determined as 13.6%.

Regarding `O=C(C1CCOCC1)N1CCO[C@H]2[C@H](Oc3ccccn3)CC[C@@H]21`, the Percent Effect amounted to -1%.

On to `CCOc1ccc2[nH]c(=O)c(CN3CCCC3c3ccccn3)cc2c1` (configuration not stated), for which the Percent Effect is 53%.

Take `CCN1C[C@@H]2CN(C(=O)c3ccsc3)C[C@@H]2C1=O`: the Percent Effect is -28.6%.

For the molecule `COCCN1CCO[C@@H]2CN(Cc3sccc3C)C[C@@H]2C1`, the Percent Effect is 0.84%.

`Cc1cc(F)ccc1NC(=O)Cn1cc(C(=O)O)ccc1=O`: the Percent Effect was 21.7%.

Regarding `COC[C@@H]1CC[C@H]2[C@H](CCN2S(=O)(=O)c2cccc(F)c2)O1`, the Percent Effect worked out at 2.65%.

Take `CN1CCCc2cc(-c3cncn3CCNC3CCS(=O)(=O)C3)ccc21` (configuration not stated): the Percent Effect is 26.8%.

Regarding `O=C(c1cncc(N2CCC3(CCNCC3)CC2)n1)N1CCCC1`, the Percent Effect came to 18.4%.

On to `Cc1sc2nc(CCN)nc(N(CCN(C)C)CC3CCCO3)c2c1C` (configuration not stated), for which the Percent Effect is 4.42%.

Consider `CC(C)(CN)NS(=O)(=O)c1cccc(F)c1F`, for which the Percent Effect was 11.8%.

As for `CN(Cc1ccco1)C(=O)c1ccc(=O)n(C)c1`, the Percent Effect turned out to be 14.9%.

As for `OCCNc1cc(-c2nccnc2N2CCCC2)c2cc[nH]c2n1`, the Percent Effect was 62.8%.

In the case of `COc1cc(F)c(NCc2nc3ccccc3n2C)cc1OC`, the Percent Effect was found to be 78.3%.

Take `COc1cnc(N2CCN(C)CC2)nc1-c1ccnn1C`: the Percent Effect came out at 13.7%.

For the molecule `CCn1nc2c(cc1=O)CN(CC(=O)N(C)c1nccs1)CC2`, the Percent Effect was 5.56%.

As to `COCc1nc2cc(NCc3ccncc3)ccc2o1`, the Percent Effect was found to be 100%.

Turning to `COc1ccc(OC)c(C2CCN(CC(C)(C)N3CCOCC3)C2)c1` (configuration not stated), the Percent Effect was determined as 12.7%.

As for `Cc1ccc(-n2cc(CN3CCN(C)[C@@H]4CS(=O)(=O)C[C@@H]43)cn2)cc1`, the Percent Effect came out at 11.4%.

As for `COc1cc(CC(=O)Nc2cccc(C(=O)N(C)C)n2)ccc1C`, the Percent Effect is 54%.

With `Cc1ccc(CN2C[C@@H](OCc3csc(C)n3)[C@H]3COC[C@H]32)s1`, the Percent Effect was determined as 21%.

Take `CC(C)c1n[nH]c(C(=O)Nc2ccccn2)c1Br`: the Percent Effect came to 0%.

As to `Cc1cccc(S(=O)(=O)N2CC[C@H]3CO[C@H](CN(C)C)[C@H]3C2)c1`, the Percent Effect worked out at 0.917%.

As to `Cc1cc(=O)n(CC(=O)Nc2cccc(Cl)c2)nc1C`, the Percent Effect was determined as 2.4%.

For the molecule `CCn1nnc2c1C(COCCN(C)C)CN(Cc1ccco1)C2` (configuration not stated), the Percent Effect was 1.89%.

On to `Cc1ccc(N2CCc3sc(C(=O)NCCN4CCCC4)cc32)nn1`, for which the Percent Effect is 8.33%.

`Cc1nc(COC[C@@H]2CC[C@H]3[C@H](CCN3C(=O)C3CC3)O2)cs1`: the Percent Effect was determined as 14.7%.

For `CCCn1nc2c(cc1=O)CN(C(C)C(=O)Nc1nccs1)CC2` (configuration not stated), the Percent Effect came to 17.9%.

Take `COCCC(=O)N1CC[C@@H]2O[C@@H](C)C[C@H]2C1`: the Percent Effect turned out to be 15.3%.

For `O=S(=O)(c1cccs1)N1CC[C@H]2[C@H]1CCN2CC1CC1`, the Percent Effect came out at 3.88%.

On to `CCN1C[C@H]2[C@@H](C1)N(S(=O)(=O)c1ccccc1)CC[C@H]2OC`, for which the Percent Effect worked out at 24%.

For the molecule `Cc1ccc(-n2nc(C)c3c2NC(=O)CC3c2cnc(N)s2)cc1` (configuration not stated), the Percent Effect was found to be 17.3%.

On to `CCCn1nc2c(cc1=O)CN(Cc1nc(C)c(C)o1)CC2`, for which the Percent Effect is 13.2%.

As for `NCC1Cc2cc(-c3cnccn3)cc(Cl)c2O1` (configuration not stated), the Percent Effect was determined as 11%.

With `CN(C)C(=O)Cc1ccccc1NCc1cccc2cccnc12`, the Percent Effect worked out at 13.6%.

For the molecule `Cn1cccc1C(=O)N1CC[C@H]2[C@H]1CCN2CC1CCOCC1`, the Percent Effect was found to be 24.6%.

As to `Cn1cccc(NC(=O)COc2ccc(Br)cc2)c1=O`, the Percent Effect was 26.1%.

For `Cc1csc(N2CCN(C(=O)c3ccc(C)s3)CC2)n1`, the Percent Effect was 11.4%.

As to `CC(=O)Nc1ccc(CN(C)Cc2snnc2C)cc1`, the Percent Effect is 16.3%.

`CS(=O)(=O)N[C@@H]1CN(C(=O)c2cccnc2)[C@@H]2CCCO[C@@H]21`: the Percent Effect is 8.26%.

As to `Cc1cnccc1N1CCCN(C(=O)CCCn2ccnc2C)CC1`, the Percent Effect turned out to be 12.9%.

For `Cn1cccc1C(=O)N[C@@H]1CN(Cc2ccsc2)[C@@H]2COC[C@@H]21`, the Percent Effect amounted to 20%.

Turning to `CC(=O)N1CCO[C@@H]2CN(S(=O)(=O)c3ccc(C)cc3)CC[C@@H]2C1`, the Percent Effect worked out at 50.9%.

For `Cn1nc2c(cc1=O)CN(Cc1nc(-c3ccco3)no1)CC2`, the Percent Effect turned out to be 91.4%.

`CC(C)NC(=O)N1CC[C@H]2N(C)CC[C@@]2(C(=O)Nc2cccnc2)CC1`: the Percent Effect is 9.91%.

The values above are taken from ChEMBL document CHEMBL3988442, “University of Dundee, Small-Polar-MMV Screening Library” (2021).
